Laboratory results reported in PubChem BioAssay AID1745848 (National Center for Advancing Translational Sciences (NCATS), 2022).
About 940 (45%) of roughly 2,100 compounds were called active. Not shown: some 48% with an inconclusive outcome. The set was probably picked from earlier hits. The list shows a part of the results. A number with no mark means an inactive call. Calls come from the whole dose curve; as a rule, active = well fitted inhibition curve with a large enough effect; inconclusive = small, poorly fitted or top-dose-only effect; inactive = no such curve, though single readings can be large or run the other way.

assay: Confirmatory qHTS for Inhibitors of ATXN expression; settings: ATXN2-luciferase reporter cells, luminescence, 24 h; series mostly up to 11.5 µM; activity change, negative = inhibition: at the top concentration; note: nearly all actives have a fitted effect of over 65% in size;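 for activity change, negative = inhibition: 0% = DMSO vehicle wells and -100% = medium-only wells without cells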
How it was run: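 A titration, incubated 24 h with reporter cells expressing ATXN2-luciferase. Luminescence (SteadyGlo) gives ATXN2 expression, multiplexed GF-AFC fluorescence gives viability; normalised to DMSO and medium-only wells.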
Potency is the fitted concentration of half-maximal effect.

Q: With `O=C(Nc1cccc2cccnc12)c1csc(COCCO)n1` as the compound, how does the “activity change, negative = inhibition” value read?
A: -22.5% [at 57.5 µM]

Q: For `O=C(NCc1cc(C(F)(F)F)ccc1Cl)c1cccc2c1C(=O)c1ccc(N3CCOCC3)cc1S2(=O)=O`, which Potency is on record?
A: 3.98 µM (active)

Q: Which “activity change, negative = inhibition” value does the source give for `O=C(NC(=S)N1CCN(c2ccc(F)cc2)CC1)c1cccs1` here?
A: -6.64%

Q: With `COc1cccc(C(=O)Nc2nc(-c3ccc(S(=O)(=O)N4CCOCC4)cc3)cs2)c1` as the compound, how does the Potency read?
A: 1.58 µM (active)

Q: Which “activity change, negative = inhibition” value does the source give for `Cc1cc(Oc2ccc(Cl)cc2)nc(-c2ccccn2)n1` here?
A: -20.3% [at 57.5 µM]

Q: For `Oc1ccc(N2CCN(c3ccnc4cc(Cl)ccc34)CC2)cc1`, which Potency is on record?
A: 15.8 µM (active)

Q: With `O=C(N/N=C\c1c(O)ccc2ccccc12)c1cncc(Br)c1` as the compound, how does the Potency read?
A: 0.251 µM (active)

Q: With `CN(C)CCNc1ccc2ncn3c4ccc(O)cc4c(=O)c1c23` as the compound, how does the Potency read?
A: 1 µM (active)

Q: Which “activity change, negative = inhibition” value does the source give for `O=C(c1cc(COc2cccc(C(F)(F)F)c2)on1)N1CCC(c2ccncc2)CC1` here?
A: -5.04%

Q: Which “activity change, negative = inhibition” value does the source give for `CCCC/C(C)=N/NC(=O)c1cn(-c2ccccc2)nc1-c1ccccc1` here?
A: -12.8%

Q: With `Cc1cc2sc3ccc(C#CC4(O)CCCCC4)cc3c(=O)c2cc1C` as the compound, how does the “activity change, negative = inhibition” value read?
A: -96.9% [at 57.5 µM]

Q: With `COc1ccccc1-c1ccc2c(c1)C(C)(Cc1cccc(F)c1)C(=O)N2` (stereo unspecified) as the compound, how does the Potency read?
A: 28.2 µM (active)

Q: With `CCC(=O)NC(c1ccc(Cl)cc1Cl)c1ccc2cccnc2c1O` (stereo unspecified) as the compound, how does the Potency read?
A: 1.26 µM (active)

Q: For `CC(=O)Nc1ccc(NC2=Nc3ccccc3N3C2=Nc2c(c(C)nn2-c2ccccc2)C3c2ccccc2)cc1` (stereo unspecified), which Potency is on record?
A: 1.26 µM (active)

Q: Which Potency does the source give for `Cc1ccc(-c2cc(C(=O)NCCCN3CCOCC3)no2)cc1` here?
A: 7.94 µM (active)

Q: Which Potency does the source give for `Oc1c(CN2CCCCC2)ccc2cccnc12` here?
A: 6.31 µM (active)

Q: With `CCCOc1ccc(C(=O)NC(=S)NNC(=O)c2c(-c3ccccc3)noc2C)cc1` as the compound, how does the “activity change, negative = inhibition” value read?
A: -5.12%

Q: With `COc1ccc(/C=C/C(=O)c2ccc([N+](=O)[O-])o2)cc1OC` as the compound, how does the Potency read?
A: 7.94 µM (active)

Q: Which Potency does the source give for `O=C(CCCN1C(=O)/C(=C/c2ccccc2Cl)SC1=S)Nc1ccccn1` here?
A: 11.2 µM (active)

Q: Which Potency does the source give for `O=C(NCc1ccccc1C(F)(F)F)c1cccc2c1C(=O)c1ccc(N3CCC(N4CCCCC4)CC3)cc1S2(=O)=O` here?
A: 3.16 µM (active)

Q: Which Potency does the source give for `CC(C)(CO)NCc1c(OCc2ccc(Cl)cc2)ccc2ccccc12` here?
A: 14.1 µM (active)

Q: Which Potency does the source give for `Cc1cnc(C(=O)NNC(=O)c2ccc(Br)cc2)cn1` here?
A: 25.1 µM (active)

Q: Which Potency does the source give for `CCN(CC)CCC(=O)Nc1cccc2c1C(=O)c1ccccc1C2=O` here?
A: 1.58 µM (active)

Q: For `O=C(CCc1ccccc1)N/N=C/c1cc(Br)ccc1O`, which Potency is on record?
A: 1.12 µM (active)

Q: For `O=C(Cn1cnc([N+](=O)[O-])c1)Nc1cc(Oc2ccc(Cl)cc2Cl)cc([N+](=O)[O-])c1`, which Potency is on record?
A: 2.82 µM (active)

Q: With `CCCC(=O)NC(c1ccccc1)c1ccc2cccnc2c1O` (stereo unspecified) as the compound, how does the Potency read?
A: 2.82 µM (active)

Q: Which Potency does the source give for `CCCc1cc(=O)n2[nH]cc(-c3ccc(Cl)cc3)c2n1` here?
A: 2.82 µM (active)

Q: Which “activity change, negative = inhibition” value does the source give for `Cc1cc(O)c(C(C)C)cc1N=Cc1ccccc1[N+](=O)[O-]` here?
A: -14.8% [at 57.5 µM]

Q: With `O=c1c2ccccc2sc2nc(CCl)nn12` as the compound, how does the Potency read?
A: 3.16 µM (active)

Q: For `Cc1ccc(CN2CCSc3ccc(C(=O)NC4CCN(Cc5ccccc5)CC4)cc32)cc1`, which Potency is on record?
A: 3.16 µM (active)

Q: Which Potency does the source give for `NC(=S)N1OC[C@@H]2COc3ccc4ccccc4c3[C@@H]21` here?
A: 14.1 µM (active)

Q: For `O=c1oc2ccccc2c(O)c1Cc1cc(Cl)c2cccnc2c1O`, which Potency is on record?
A: 15.8 µM (active)

Q: For `C=CCc1cccc(/C=N/NC(=O)CNc2ccccc2OC)c1O`, which Potency is on record?
A: 5.01 µM (active)

Q: With `CCOc1ccccc1N1CCN(c2ncnc3scc(-c4ccc(OC)cc4)c23)CC1` as the compound, how does the Potency read?
A: 28.2 µM (active)

Q: For `COc1ccccc1NCC(=O)N/N=C/c1c(O)ccc2ccccc12`, which Potency is on record?
A: 3.16 µM (active)

Q: For `Cc1c(C(=O)NCc2ccc(C(F)(F)F)cc2)sc(=O)n1Cc1cccc(F)c1`, which “activity change, negative = inhibition” value is on record?
A: -26.9% [at 57.5 µM]

Q: With `Cc1nc2ccc(NC(=O)c3cccc(S(=O)(=O)N(C)c4ccccc4)c3)cc2s1` as the compound, how does the Potency read?
A: 3.98 µM (active)

Q: Which Potency does the source give for `COc1ccccc1C(=O)NNC1=C(C(=O)C(F)(F)F)CCC1` here?
A: 1.58 µM (active)

Q: Which Potency does the source give for `Oc1c(Cl)cc(Cl)cc1/C=N/Nc1ncc(Br)cn1` here?
A: 2.51 µM (active)

Q: Which Potency does the source give for `O=c1c2c(-c3ccccc3)csc2nc2c3ccccc3c(NCCN3CCOCC3)nn12` here?
A: 3.16 µM (active)

Q: Which Potency does the source give for `O=C(c1cnc(N2CCN(c3ccccn3)CC2)c2ccccc12)N1CCN(c2cccc(Cl)c2)CC1` here?
A: 6.31 µM (active)

Q: Which “activity change, negative = inhibition” value does the source give for `CNc1ccc(Br)cc(C(=O)/C=C/c2ccc3c(c2)OCO3)c1=O` here?
A: 7.11%

Q: Which “activity change, negative = inhibition” value does the source give for `NS(=O)(=O)c1ccc(Nc2nc(-c3ccc(F)cc3)cs2)cc1` here?
A: -25.8%

Q: With `Cc1cccc(NC2=Nc3ccccc3N3C2=Nc2c(c(C)nn2-c2ccccc2)C3c2ccc(O)c(O)c2)c1` (stereo unspecified) as the compound, how does the Potency read?
A: 3.55 µM (active)

Q: With `Cc1ccc(/C=C2/SC(=S)N(CCCC(=O)Nc3cc([N+](=O)[O-])ccc3O)C2=O)cc1` as the compound, how does the Potency read?
A: 31.6 µM (active)

Q: Which Potency does the source give for `CC(C)(C)c1ccc(C(=O)N2CCCCCC2=O)cc1` here?
A: 1.78 µM (active)

Q: With `COc1ccc(-c2csc(N(CCCN(C)C)C(=O)c3ccccc3Cl)n2)cc1` as the compound, how does the Potency read?
A: 3.16 µM (active)

Q: Which Potency does the source give for `Cc1cc(C)c2c(N)c3cccc(C)c3nc2n1` here?
A: 10 µM (active)

Q: Which Potency does the source give for `C/C(=N\OCC(=O)N/N=C/c1ccccc1O)c1cccs1` here?
A: 12.6 µM (active)

Q: With `COc1cc(C(=O)N/N=C(\c2ccccc2)c2ccccn2)cc(OC)c1OC` as the compound, how does the Potency read?
A: 0.355 µM (active)

Q: Which Potency does the source give for `Cc1cc(C)c(S(=O)(=O)/N=C2\C=C(Nc3ccc(C(=O)O)cc3)C(=O)c3ccccc32)c(C)c1` here?
A: 1.78 µM (active)

Q: For `NC(=O)c1c(NC(=O)c2ccc(S(=O)(=O)N3CCOCC3)cc2)sc2c1CCCCC2`, which “activity change, negative = inhibition” value is on record?
A: -23.6%

Q: Which Potency does the source give for `O=C(CN1CCOCC1)N/N=C/c1c(O)ccc2ccccc12` here?
A: 7.08 µM (active)

Q: With `O=C1c2ccccc2NC(c2ccc(-c3cccc([N+](=O)[O-])c3)o2)N1O` (stereo unspecified) as the compound, how does the Potency read?
A: 15.8 µM (active)

Q: For `CC(Oc1ccc(Cl)cc1)C(=O)NNC(=S)NC(=O)c1ccco1` (stereo unspecified), which Potency is on record?
A: 14.1 µM (active)

Q: With `Cc1cccc(NC(=O)c2cc(-c3ccccn3)nc3ccccc23)c1C` as the compound, how does the Potency read?
A: 17.8 µM (active)

Q: For `Cn1cccc1/C=N/N1CCN(Cc2ccccc2Cl)CC1`, which “activity change, negative = inhibition” value is on record?
A: -21.1% [at 57.5 µM]

Q: For `COC1C=CC=C(C)C(=O)NC2=CC(=O)C(N)=C(CC(C)CC(OC)C(O)C(C)C=C(C)C1OC(N)=O)C2=O` (stereo unspecified), which Potency is on record?
A: 0.282 µM (active)

Q: For `O=C(CSc1ccc2ccccc2c1)Nc1nc2ccccc2[nH]1`, which Potency is on record?
A: 2.82 µM (active)

Q: Which “activity change, negative = inhibition” value does the source give for `O=C1CCCC(O)=C1C=NCc1ccccc1` here?
A: 19.3%

Q: Which Potency does the source give for `CCOc1ccc(/C=N/NC(=O)C(O)c2ccccc2)c(O)c1` (stereo unspecified) here?
A: 3.16 µM (active)
